# According to PubChem BioAssay (NCI):
# Compounds without any hit were thinned out: in the full panel of roughly 83,000, 20% have a hit.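 Treatment: one concentration, 48 hours, 96-well format. Scoring: percent growth, with anything below 10 considered active.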 A number with no mark means an inactive call. Active and inactive are the calls of the source.
# What was measured:
# Experiment in all cases: NCI-60 one-dose screen, 48 h (100 = growth as untreated, 0 = no growth, -100 = all killed)
# NCI-H23 lung = settings: 10 µM unless noted
# NCI-H226 lung = settings: 10 µM unless noted
# NCI-H322M lung = settings: 10 µM unless noted
# HOP-62 NSCLC = settings: 10 µM unless noted
# NCI-H460 lung = settings: 10 µM unless noted
# HOP-92 NSCLC = settings: 10 µM
# NCI-H522 lung = settings: 10 µM unless noted
# A549/ATCC NSCLC = settings: 10 µM unless noted
# 786-0 renal = settings: 10 µM unless noted
# COLO 205 colon = settings: 10 µM unless noted
# DU-145 prostate = settings: 10 µM unless noted
# K-562 leukemia = settings: 10 µM unless noted
# MALME-3M melanoma = settings: 10 µM unless noted
# MDA-MB-231 breast = settings: 10 µM unless noted
# RXF 393 renal = settings: 10 µM unless noted
# SF-268 CNS = settings: 10 µM unless noted
# SF-295 CNS = settings: 10 µM unless noted
# SF-539 CNS = settings: 10 µM unless noted
# UACC-257 melanoma = settings: 10 µM unless noted
SMILES,growth (NCI-H23 lung),growth (NCI-H226 lung) [%],growth (NCI-H322M lung),growth (HOP-62 NSCLC),growth (NCI-H460 lung),growth (HOP-92 NSCLC),growth (NCI-H522 lung),growth (A549/ATCC NSCLC),growth (786-0 renal) [%],growth (COLO 205 colon),growth (DU-145 prostate),growth (K-562 leukemia),growth (MALME-3M melanoma),growth (MDA-MB-231 breast),growth (RXF 393 renal),growth (SF-268 CNS),growth (SF-295 CNS),growth (SF-539 CNS),growth (UACC-257 melanoma)
CNC(=O)c1c(NC(=O)c2cccc(C(F)(F)F)c2F)sc2c1CCC(=O)C2,8.64% (active),16.2,82.4%,22.4%,7.32% (active),-21.5% (active),4.78% (active),14.7%,18.1,-6.56% (active),30.6%,13.2%,6.12% (active),-28.8% (active),-11.4% (active),16.7%,-6.97% (active),-56% (active),-1.77% (active)
Cc1ccc(-n2cc(/C=N/NC(=O)c3ccncc3)c(-c3ccc(S(C)(=O)=O)cc3)n2)cc1,83%,101,93.5%,88.7%,101%,97.5%,68.8%,103%,90,104%,97.3%,32.3%,68.7%,79.5%,103%,100%,102%,91.8%,96.5%
O=S(=O)(NCCNc1nccc(-n2cnc3ccccc32)n1)c1ccc(C(F)(F)F)cc1,54.5%,62.7,85.3%,66.1%,57.8%,54.9%,38.2%,55.4%,69.6,64.9%,71.8%,40.8%,71.4%,64%,38.2%,59.5%,44.7%,64.8%,36.8%
CCN1CCN(Cc2ccc(C(=O)Nc3ccc(C)c(Oc4ccc(-c5[nH]nc6ncnc(N)c56)cc4)c3)cc2C(F)(F)F)CC1,93.2%,85.8,99%,103%,106%,70.3%,101%,96.6%,69.4,56.7%,98.6%,3.44% (active),22.8%,82.7%,44.3%,90.5%,78.8%,55.6%,71.9%
O=S(=O)(NCCCNc1nccc(-n2cnc3ccccc32)n1)c1ccc(C(F)(F)F)cc1,91.3%,77.8,103%,87.1%,89.8%,80.2%,70%,86.3%,91.2,96.4%,94.5%,67.6%,98.4%,83.1%,105%,86.8%,81.2%,87.9%,97.8%
CC1=NC2=NN3C(=NN2C(c2ccccc2)=C1)N=NC(c1ccc(Br)cc1)=C3c1ccc(Br)cc1,105%,102,101%,102%,112%,110%,98.5%,109%,107,112%,112%,96.9%,53.6%,95.7%,138%,102%,106%,97.2%,109%
CN(C)CCNC(=O)c1ccc(-c2nc3ccc4[nH]ncc4c3c3c2CCC3)cc1,-15.2% (active),10.8,6.34% (active),5.66% (active),1.65% (active),-29.8% (active),-40.6% (active),7.96% (active),12,-11.6% (active),5.47% (active),11.3%,-0.0162% (active),-2.41% (active),–,-8.73% (active),2.24% (active),-31.2% (active),47.7%
NS(=O)(=O)c1ccc(-n2cc(CN3CCCCC3)nn2)cc1,107%,98.6,107%,106%,105%,96.6%,95.8%,105%,109,119%,108%,94.9%,105%,105%,106%,102%,102%,102%,101%
CCn1c(SCC(=O)Nc2cccc(C(=O)/C=C/c3cc(OC)c(OC)c(OC)c3)c2)nc2ccccc2c1=O,-17.1% (active),11.5,54.4%,53.8%,2.34% (active),34.6%,38%,41.1%,30.2,102%,13.9%,13.4%,61.8%,23.4%,–,37.7%,75%,24%,67.7%
COc1cc(/C=C2\C(=O)Nc3ccccc32)ccc1OCc1ccc(Cl)cc1,93.3%,96.6,99.7%,101%,41.1%,112%,95.8%,107%,106,116%,98.7%,98.5%,95.5%,99%,–,98.6%,103%,98%,125%
COc1cc(-c2nc(-c3ccccc3)[nH]c2-c2ccnc(NCCCNS(=O)(=O)c3cccc(F)c3)n2)ccc1Cl,53.4%,42.1,87.1%,54%,28.7%,65.1%,32.6%,38%,54.9,9.39% (active),54.3%,23.4%,64.3%,64.8%,36.1%,59.4%,25%,69.5%,58.7%
Oc1cccc2ccc(-c3nnc(SCc4ccc(O)c5ncccc45)n3-c3ccccc3)nc12,20.5%,39.5,20.9%,16.5%,2.48% (active),-0.323% (active),13.5%,15.4%,25.9,53.9%,25.2%,12.4%,-3.5% (active),29.7%,–,22.8%,2.95% (active),4.73% (active),-2.75% (active)
O=C1Nc2ccccc2/C1=C/c1ccc(CO)n1-c1ccc(Cl)cc1,67%,81,102%,59.7%,35.6%,75.4%,53.7%,59%,88.4,71.8%,81.4%,19.3%,27.6%,58.1%,57.1%,74.2%,33.8%,44.5%,83.4%
NC(N)=Nc1ccc(Oc2cccc(NC(N)=Nc3ccc(Br)c(C(F)(F)F)c3)c2)cc1,54.4%,68.6,57.8%,53.3%,24.3%,10.5%,35.7%,41.7%,76.5,27.9%,72.6%,29.3%,67.5%,61.4%,–,18.8%,40.5%,39.8%,54.8%
CS(=O)(=O)Nc1cc(-c2ccc3ncc(C#N)c(NCc4ccccc4F)c3c2)cnc1Cl,1.49% (active),14.6,12.9%,0.205% (active),5.08% (active),-10.9% (active),14.1%,7.89% (active),11.4,-24.7% (active),19%,13.2%,-35.6% (active),5.59% (active),–,7.96% (active),-21.7% (active),-11.5% (active),2.07% (active)
